This is a sample that favours compounds with a hit; in the whole collection about 9% have one here.
G9a block: qHTS Assay for Inhibitors of Histone Lysine Methyltransferase G9a. Potency, µM (titrated, usually from 102 µM), actives largely listed as inhibitors. G9a H3K9 monomethylation, AlphaScreen, 2 h. actives 8.8% (n = 350,000). Histone-lysine N-methyltransferase EHMT2 (Homo sapiens), Q96KQ7; further: nearly all actives have a fitted effect of over 75% in size
Target sequence (Q96KQ7 913-1193 limits assumed): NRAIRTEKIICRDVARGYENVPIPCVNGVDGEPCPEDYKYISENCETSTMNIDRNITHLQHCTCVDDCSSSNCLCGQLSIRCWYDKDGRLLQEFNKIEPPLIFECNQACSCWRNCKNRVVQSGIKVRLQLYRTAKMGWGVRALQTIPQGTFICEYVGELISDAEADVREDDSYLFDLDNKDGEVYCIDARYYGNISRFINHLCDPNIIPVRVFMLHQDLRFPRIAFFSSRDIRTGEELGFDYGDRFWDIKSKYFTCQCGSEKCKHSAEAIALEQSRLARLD
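Signal arises when biotinylated H3K9 peptide, once monomethylated, bridges streptavidin donor and antibody-captured acceptor beads. Enzyme at 20 nM was preincubated 15 min with test compounds; peptide 500 nM and SAM 20 uM then reacted for 2 h.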
JMJD2A Tudor: qHTS Assay for Inhibitors of JMJD2A-Tudor Domain; Lysine-specific demethylase 4A (Homo sapiens), O75164; AlphaScreen JMJD2A-Tudor / H3K4me3 peptide binding; actives 4.4% (n = 390,000); Potency, µM (series often up to 114 µM), most hits filed as inhibitors; further: nearly all actives have a fitted effect of over 50% in size
PLK1 PBD inh: qHTS for Inhibitors of PLK1-PDB (polo-like kinase 1 - polo-box domain): Primary Screen. Serine/threonine-protein kinase PLK1 (Homo sapiens), P53350. Plk1 PBD binding of FITC phosphopeptide, fluorescence polarization. Potency, µM, usual class: inhibitors. actives 2.8% (n = 360,000). AID 720504, 2013; further: series mostly up to about 57 µM; nearly all actives have a fitted effect of over 65% in size
ALOX12 inh: Primary qHTS assay for inhibitors of human arachidonate 12S-lipoxygenase (ALOX12): Round 2. purified 12hLO, xylenol orange hydroperoxide absorbance. Potency, µM (doses to about 108 µM), usual class: inhibitors. actives 1.1% (n = 580,000)
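Hydroperoxide product was detected by ferrous iron/xylenol orange as the 573 to 405 nm absorbance ratio. Arachidonic acid at 40 uM (final) was turned over for 30 min at room temperature by 150 nM human 12hLO, pH 7.0 Hepes buffer, after 15 min compound preincubation.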
BAZ2B block: qHTS Assay for Inhibitors of BAZ2B; Potency, µM (highest dose often 114 µM), usual class: inhibitors; AlphaScreen BAZ2B-H3K14Ac peptide displacement; Bromodomain adjacent to zinc finger domain protein 2B (Homo sapiens), Q9UIF8; actives 4.4% (n = 360,000); further: nearly all actives have a fitted effect of over 60% in size
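BAZ2B 50 nM plus b-H3(5-23)K14Ac 50 nM, PBS pH 7.4/0.01% Tween-20, 30 min RT; compound added (max 110 uM), 30 min RT; streptavidin donor/Ni-chelate acceptor beads 10 ug/mL final, 20 min dark; AlphaScreen read.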
HP1b chromo inh: HTS for Inhibitors of HP1-beta Chromodomain Interactions with Methylated Histone Tails; Potency, µM (top dose mostly 114 µM), hits mostly inhibitors; AlphaScreen HP1-beta / biotin-H3K9me3 peptide binding; Chromobox protein homolog 1 (Homo sapiens), P83916; actives 0.56% (n = 390,000); further: nearly all actives have a fitted effect of over 70% in size
Target sequence (P83916 whole entry, looked up): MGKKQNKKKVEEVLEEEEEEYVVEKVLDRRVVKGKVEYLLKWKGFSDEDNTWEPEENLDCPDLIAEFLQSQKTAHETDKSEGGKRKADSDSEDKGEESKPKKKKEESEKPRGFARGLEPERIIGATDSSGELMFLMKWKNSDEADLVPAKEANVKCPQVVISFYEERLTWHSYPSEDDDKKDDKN
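HP1-beta protein (50 nM final) preincubated 30 min at room temperature with biotinylated H3(1-18)K9me3 peptide (50 nM) in PBS pH 7.4, 0.01% Tween-20, then compound added for 30 min. AlphaScreen streptavidin donor/nickel chelate acceptor beads (10 ug/mL final), 30 min dark, luminescence read.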
Each line names hits and unclear results; the compound was inactive in the other large screens. The call rests on the fitted dose curve; in most records, active means well fitted curve in the direction sought with a large enough effect; inconclusive means small, poorly fitted or top-dose-only effect, or another doubt; inactive means no such curve, though single readings can be large; an effect the other way counts as inactive or inconclusive.

N=c1c2c(ccn1-c1ccccc1)Oc1ccc3ccccc3c1C2c1ccccc1 (configuration not stated)	JMJD2A Tudor 40µM (no result: G9a block, PLK1 PBD inh, ALOX12 inh, BAZ2B block, HP1b chromo inh)
CCn1c2ccccc2c2nnc(SCCN3CCOCC3)nc21	none
COC(=O)c1cc(=O)n(CCc2ccccc2F)c(=Nc2ccc(F)c(Cl)c2)s1	G9a block 39.8µM, JMJD2A Tudor inconclusive, BAZ2B block inconclusive
O=C(COC(=O)C(c1ccccc1)c1ccccc1)NCc1ccco1	BAZ2B block inconclusive
O=[N+]([O-])c1nn(-c2ccc(Cl)cc2)n(O)c1=NCc1ccccc1Cl	G9a block inconclusive, BAZ2B block inconclusive
Cc1ccc(O)c(C(=O)c2cnn(-c3ccccc3)c2)c1	JMJD2A Tudor 16µM, PLK1 PBD inh 3.4µM, ALOX12 inh inconclusive
CCn1ncc(N2CCC(NC(=O)Cc3ccccc3OC)CC2)cc1=O	none (no result: G9a block, JMJD2A Tudor, PLK1 PBD inh, BAZ2B block, HP1b chromo inh)
CCOC(=O)C1CCN(Cc2nnnn2CCc2ccccc2)CC1	none (no result: G9a block)
CN(C)CCCN1C(=O)C(=O)/C(=C(/O)c2ccc3c(c2)OCCO3)C1c1ccco1 (configuration not stated)	none (no result: JMJD2A Tudor, PLK1 PBD inh, ALOX12 inh, HP1b chromo inh)
Cc1cc2cc(CNS(=O)(=O)c3ccccc3)ccc2n1C	G9a block 50.1µM, JMJD2A Tudor inconclusive, BAZ2B block inconclusive
CN1C[C@@H](NC(=O)CC(C)(C)CC(=O)O)C[C@H]1c1nc(-c2ccccc2)no1	ALOX12 inh 126µM (no result: G9a block, JMJD2A Tudor, PLK1 PBD inh, BAZ2B block, HP1b chromo inh)
Oc1ccc(N=Cc2ccc(O)c(O)c2)cc1	G9a block 1.3µM, JMJD2A Tudor 56µM, PLK1 PBD inh 21µM, BAZ2B block 45µM, HP1b chromo inh inconclusive (no result: ALOX12 inh)
CCSc1sccc1C1C(C#N)=C(N)N(c2cccnc2)C2=C1C(=O)CC(C)(C)C2 (configuration not stated)	G9a block inconclusive
Cc1cccc(CCNC(=O)c2c[nH]c3ccc(S(=O)(=O)Nc4ccccc4F)cc3c2=O)c1	none (no result: PLK1 PBD inh)
CCOC(=O)COc1ccc2c(C)cc(=O)oc2c1C	none (no result: G9a block, JMJD2A Tudor, PLK1 PBD inh, BAZ2B block, HP1b chromo inh)
CCn1c(SC(C)C)nnc1C1CCN(S(=O)(=O)c2ccc(OC)cc2)CC1	G9a block inconclusive, JMJD2A Tudor 44.7µM, ALOX12 inh inconclusive
c1ccc(C(c2cccs2)c2c[nH]c3ccccc23)cc1 (configuration not stated)	G9a block inconclusive (no result: PLK1 PBD inh)
Fc1cccc(CCN2CCNC[C@H]2Cc2cccc3ccccc23)c1	BAZ2B block inconclusive
CC(CNC(=O)CN(C)CC(=O)Nc1ccccc1Br)c1ccccc1 (configuration not stated)	G9a block 45µM
COc1ccc(/C=C/c2ccc3ccccc3n2)cc1OC	ALOX12 inh 28µM (no result: G9a block, JMJD2A Tudor, PLK1 PBD inh, BAZ2B block, HP1b chromo inh)
COc1ccc(C(=O)NCC(=O)N2CCN(c3ccc(Cl)cc3)CC2)cc1	none
FC(F)(F)c1ccccc1N/N=C1/CCc2ccccc21	ALOX12 inh 10µM (no result: G9a block, JMJD2A Tudor, PLK1 PBD inh, BAZ2B block, HP1b chromo inh)
CC(=O)CC(=O)Nc1ccc(C(N)=O)cc1	G9a block 25µM
Cc1cccc(CNc2ncnc3ccc(-c4ccccc4C#N)cc23)c1	none (no result: G9a block, JMJD2A Tudor, PLK1 PBD inh, BAZ2B block, HP1b chromo inh)
COc1cccc(NC(=O)CSCc2cc(=O)n3nc(C4CC4)sc3n2)c1	none
COc1ccc(Nc2nc(=O)c3cc([N+](=O)[O-])ccc3s2)cc1	G9a block inconclusive, ALOX12 inh inconclusive, BAZ2B block 79µM
Cc1c(Cl)ccc2c1NC(=O)[C@]21N[C@@H](Cc2ccccc2)[C@H]2C(=O)N(c3ccc(F)cc3)C(=O)[C@H]21	G9a block 1.6µM, BAZ2B block inconclusive
Cc1onc(-c2ccccc2Cl)c1C(=O)Nc1nc2ccc(S(C)(=O)=O)cc2s1	none
O=C(c1ccccc1)N1CCCC(C(=O)N2CCN(c3ccccc3)CC2)C1 (configuration not stated)	G9a block inconclusive, JMJD2A Tudor 50µM, PLK1 PBD inh 27µM
O=[N+]([O-])c1cc(C(F)(F)F)ccc1NCCc1c[nH]c2ccccc12	G9a block inconclusive, JMJD2A Tudor 22µM, BAZ2B block 11µM, HP1b chromo inh inconclusive
O=C(Nc1ccc2c(c1)OCO2)NC1(C(F)(F)F)Oc2ccccc2O1	G9a block 6.3µM, ALOX12 inh inconclusive
CCO/N=C(\N)c1[nH]ncc1Br	none (no result: G9a block)
CC(C)CC(=O)N1CCN(Cc2ccccc2[N+](=O)[O-])CC1	G9a block 14µM, JMJD2A Tudor 1.3µM, BAZ2B block 25µM, HP1b chromo inh 32µM
CCOc1ccc(/C(O)=C2/C(=O)C(=O)N(c3ccccn3)C2c2ccc(Cl)cc2)c(C)c1 (configuration not stated)	G9a block inconclusive, JMJD2A Tudor inconclusive, PLK1 PBD inh inconclusive, ALOX12 inh inconclusive, BAZ2B block inconclusive
Cc1cc([N+](=O)[O-])nn1CC(=O)N1CCCc2ccccc21	none
O=[N+]([O-])c1ccc(NN=Cc2cccc3ccccc23)cc1	none (no result: G9a block, BAZ2B block)
Cc1cc2oc(C(=O)NC3CCS(=O)(=O)C3)c(C)c2cc1C (configuration not stated)	none
C=CCOc1ccc(Br)cc1/C=C1/SC(=Nc2ccc(C(=O)O)cc2)NC1=O	G9a block 20µM, JMJD2A Tudor inconclusive, PLK1 PBD inh 21.2µM, ALOX12 inh inconclusive, BAZ2B block 44.7µM
Cc1ccc(NC(=O)CNc2ccccc2N2CCCC2=O)cc1S(=O)(=O)N1CCOCC1	G9a block 45µM, ALOX12 inh inconclusive
Cc1ccc(N/N=C/c2cccnc2)cc1	G9a block inconclusive, JMJD2A Tudor inconclusive, ALOX12 inh 39.8µM, BAZ2B block inconclusive, HP1b chromo inh inconclusive
N#CC1=C(N)C(C#N)(C#N)[C@H](c2c(F)cccc2F)[C@H]2CC3(CC=C12)OCCO3	G9a block 50µM
CCOc1cccc2cc(-c3csc(NC(=O)CCC(=O)NCCN4CCCCC4C)n3)c(=O)oc12 (configuration not stated)	none
CCCCn1c(=O)[nH]c(=O)c2c1nc(COC(=O)c1ccc(C)c(C)c1)n2CCC	none (no result: G9a block, JMJD2A Tudor, PLK1 PBD inh, BAZ2B block, HP1b chromo inh)
CCc1ccc2c(c1)c(=O)c(S(=O)(=O)c1ccc(Cl)cc1)cn2CC	BAZ2B block 56µM (no result: PLK1 PBD inh)
CCC(=O)Nc1nnc(-c2ccccn2)o1	G9a block 4.5µM, JMJD2A Tudor 5.6µM, BAZ2B block 28µM

High-throughput results as filed in PubChem BioAssay.
